According to PubChem BioAssay AID1259313 (Sanford-Burnham Center for Chemical Genomics, 2017):
Among all 340,000 compounds or so, about 8,500 (2.5%) were called active.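 The calls were made as follows: active = melting temperature shift of at least 10% of the positive control shift, at one fixed dose; inactive = the rest.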 What follows is part of a selection rich in actives, with near analogues and random picks from the rest.

These molecules were tested on Glutamate receptor ionotropic, NMDA 3A (GRIN3A) ligand-binding domain (assay: NR3A LBD thermal stabilization by compounds – biophysical, differential scanning fluorimetry, uHTS, primary screen (AID 1259313)). Details: at 25 µM, hits give high values, 0% = protein alone, 100% = glycine-bound protein.

| SMILES | Tm shift relative to glycine control |
| --- | --- |
| CC(C)=CCc1ccc(O)c(=O)cc1C(C)C | -5.18% (inactive) |
| Cc1cc(=O)oc2cc(OCCC[n+]3ccccc3)ccc12 | -1.47% (inactive) |
| COC(=O)C(C)Oc1ccc2c(-c3cccc([N+](=O)[O-])c3)cc(=O)oc2c1 (stereo unspecified) | 0.72% (inactive) |
| CCOC(=O)c1ccc(-c2ccc(C(=O)Nc3cccnc3)o2)cc1 | -18.8% (inactive) |
| CCCOc1ccc(Cl)cc1Nc1nc(NCCO)nc(N2CCCC2)n1 | 1.78% (inactive) |
| Cc1ccc(-n2ncc3c(N4CCN(c5ccc(F)cc5)CC4)ncnc32)c(C)c1 | 10.6% (active) |
| CCOc1cc(C=NNC(=O)CCCC(=O)NN=Cc2ccc(O)c(OCC)c2)ccc1O | 1.26% (inactive) |
| Cc1cccc([C@@H]2[C@@H]3C(=O)N(Cc4ccccc4)C(=O)[C@@H]3[C@]3(C)C(=O)N(c4ccc(Br)cc4)C(=O)N23)c1 | -3.72% (inactive) |
| Cc1ccc(-n2nc3c(=O)n(C(C)C(=O)NCc4ccc5c(c4)OCO5)nc(C)c3c2C)cc1 (stereo unspecified) | 0% (inactive) |
| CCOC(=O)c1c(-c2ccccc2)oc2cc(Br)c(O)c(C=O)c12 | -7.04% (inactive) |
| Cc1ccccc1-n1c(C)cc(/C=C2\NC(=O)NC2=O)c1C | -2.81% (inactive) |
| Cc1[nH]n(C(N)=S)c(=O)c1N=Nc1ccc(Cl)cc1Cl | 15% (active) |
| CCC1(c2ccccc2)NC(=O)N(CC(=O)Nc2ccccc2C(=O)NC2CCCC2)C1=O (stereo unspecified) | 0.96% (inactive) |
| O=C(CSc1ccc(-c2ccco2)nn1)Nc1cccc(F)c1 | -2.4% (inactive) |
| CCCNC(=O)CSc1nc(Cc2ccccc2)nc2ccccc12 | -0.71% (inactive) |
| COc1ccc(C(=O)N2CCCCC2C(=O)Nc2ccc(-n3nc(C)cc3C)cc2)o1 (stereo unspecified) | 6.75% (inactive) |
| Cc1cccc(NC(=O)C(C)SCc2ccccc2)c1 (stereo unspecified) | 1.98% (inactive) |
| COc1ccc(Nc2cc(=O)oc3ccccc23)cc1 | 13.9% (active) |
| CC(=O)c1ccc(NC(=O)CCNS(=O)(=O)c2cc(Br)cnc2N)cc1 | -12.8% (inactive) |
| COc1ccccc1S(=O)(=O)c1c(C)cc(C)[nH]c1=O | -0.69% (inactive) |
| COc1ccc(CNC(=O)c2cc(=O)c3c(C)cc(C)cc3o2)cc1 | -0.39% (inactive) |

| SMILES | Tm shift relative to glycine control |
| --- | --- |
| CC(C)CCNC(=O)C(C)N(C(=O)Cn1nnc(-c2ccc(F)cc2)n1)C1CCCC1 (stereo unspecified) | 22.9% (active) |
| COc1cccc(NC(=O)CSc2nnc(-c3cccnc3)o2)c1 | -0.43% (inactive) |
| COc1cc(S(=O)(=O)N2CCN(C(=O)C3CC3)CC2)ccc1NC(C)=O | 1.2% (inactive) |
| CCN(CC(=O)Nc1cc(Cl)ccc1C)C(=O)CSCc1ccccc1 | 3.04% (inactive) |
| O=C(COc1ccc(-n2cnnn2)cc1)Nc1ccccc1Cl | -3.66% (inactive) |
| CC(C)(C)c1ccc(SCCc2ccncc2)cc1 | 0.08% (inactive) |
| CCCNC(=O)c1cnc(-c2ccccc2)nc1-c1ccccc1 | -1.35% (inactive) |
| Cc1ccccc1N1CC(C(=O)Nc2ccc(S(=O)(=O)N3CCCC3)cc2)CC1=O (stereo unspecified) | -1.31% (inactive) |
| Clc1ccc(Nc2ccc3ccccc3n2)cc1 | 45% (active) |
| O=c1[nH]cnc(O)c1C(c1ccc(F)cc1)c1c(O)nc[nH]c1=O | 0.87% (inactive) |
| CCC(C(=O)NCCC(C)C)N(Cc1ccccc1Cl)C(=O)c1snc(C(N)=O)c1N (stereo unspecified) | -0.19% (inactive) |
| COc1ccc2[nH]c3c(c2c1)CCN1C(=O)C(CC(=O)NCc2cccc(C(F)(F)F)c2)C[C@H](C(=O)N2CCOCC2)[C@@]31C (stereo partly specified) | -2.74% (inactive) |
| Cc1nn(C)cc1N1C(=O)c2cccc3c(N)ccc(c23)C1=O | -0.63% (inactive) |
| CCOc1cc(/C=N/O)ccc1OCc1ccccc1F | -0.35% (inactive) |
| COC(=O)c1cc(NS(=O)(=O)c2ccc3c(c2)c(=O)n(C)c(=O)n3C)cc(C(=O)OC)c1 | -17.2% (inactive) |
| Cc1ccc(NC(=O)c2cc(-c3ccccc3O)n[nH]2)cc1C | 26.2% (active) |
| COCc1[nH][nH]c(=O)c1C=Nc1ccc(F)cc1F | -2.69% (inactive) |
| CCc1ccc2nc3sc(C(=O)Nc4nnc(CC)s4)c(N)c3cc2c1 | 2.24% (inactive) |
| N#CC1(Nc2ccc(-c3ccc(Cl)cc3)cc2)CCCC1 | 20.4% (active) |
| O=C(CCC(=O)Nc1ccccc1)N/N=C/c1ccccc1F | 0.57% (inactive) |
| O=C1c2cccc3cccc(c23)C(=O)N1c1cccc(O)c1 | 3.66% (inactive) |

| SMILES | Tm shift relative to glycine control |
| --- | --- |
| COc1ccc(CSc2nnnn2-c2ccc(C(=O)O)cc2)cc1 | 3.65% (inactive) |
| CCOC(=O)c1ccc(NC(=O)c2cccnc2)cc1 | 0.68% (inactive) |
| O=C(/C=C/c1ccc(Cl)cc1)Nc1ccc(Br)cn1 | 0.46% (inactive) |
| COc1ccc(C(=O)Nc2ccc(S(=O)(=O)NC(C)C)cc2)cc1 | 14% (active) |
| Cc1ccccc1NC(=O)c1cc(S(=O)(=O)Nc2cccc(C(=O)O)c2)ccc1Cl | 0% (inactive) |
| O=C(Nc1ccc(-c2nnc(-c3ccccc3)o2)cc1)c1ccc(Br)o1 | 35.9% (active) |
| Nc1nonc1-n1nnc(C(=O)N/N=C/C2CCCCC2)c1-c1ccccc1 | 0.68% (inactive) |
| NCCN1CCN2C(=O)CN(C(=O)c3ccccc3)CC12 (stereo unspecified) | -1.42% (inactive) |
| CC(C)N(c1ccccc1)c1ncnc(NCCC(=O)O)c1[N+](=O)[O-] | -4.26% (inactive) |
| COc1cc(NC(=O)Nc2ccc(C)cc2)cc([N+](=O)[O-])c1 | 32.9% (active) |
| COc1cccc(-n2cc3c(c2-c2ccccc2)c(=O)n(C)c(=O)n3C)c1 | -1.71% (inactive) |
| CCC(C)NC(=O)C1c2ccccc2C(=O)N1Cc1ccccc1 (stereo unspecified) | 0.89% (inactive) |
| O=C(NNC(=O)c1ccc2ccccc2c1)c1ccc(Cl)cc1 | -1.56% (inactive) |
| COc1ccc2[nH]c3c(C)c4cc[n+](C)cc4c(C)c3c2c1 | -0.08% (inactive) |
| CCCN(C(=O)c1nc2nccc(C)n2n1)c1c(N)n(Cc2ccccc2)c(=O)[nH]c1=O | -5.77% (inactive) |
| CCc1ccc(Oc2coc3cc(O)ccc3c2=O)cc1 | -1.09% (inactive) |
| Cc1cccc(NC(=S)Nc2ccc(Cl)c(Cl)c2)c1 | 14.9% (active) |
| CCOc1ccc(NC(=O)CN(C)C(=O)COc2cccc(CC)c2)cc1OCC | 3.14% (inactive) |
| CC(OC(=O)c1cc2ccccc2[nH]1)C(=O)N(C)c1ccccc1 (stereo unspecified) | -1.09% (inactive) |
